The supplement of paper PMC10127200
Structures can show the parent of a compound that is named as a salt.

What follows are compounds tested on DU145 (assay: Euclidean distance of Cell Painting phenotypic profile (signed KS, 77 features) to DMSO centroid (dimensionless distance); 5 or 10 uM (library dependent); higher = stronger phenotypic change vs DMSO (phenoactivity)). Conditions: 48 h.
Method in brief: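 Five cancer lines, together with a healthy fibroblast line, received library compounds for 48 h at a library-dependent 10 or 5 uM and 0.1% DMSO final. Harmony then derived 77 features from confocal 20X images (9 fields/well) of the stained cells, scoring each as a signed Kolmogorov-Smirnov statistic against same-plate vehicle wells. After plate-position correction, correlation weighting and replicate averaging at the top dose, phenoactivity was taken as each profile's Euclidean distance to the median vehicle profile.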

How did the Euclidean distance turn out when `CCOC(=O)Nc1cc(-c2ccc(C)c(NS(C)(=O)=O)c2)nn2c(C)nnc12` [Bromosporine] was run?
Its Euclidean distance is 2.42.

`CC(C)c1nc(CN(C)C(=O)N[C@@H](CCN2CCOCC2)C(=O)N[C@H](CC[C@H](Cc2ccccc2)NC(=O)OCc2cncs2)Cc2ccccc2)cs1` [Cobicistat (GS-9350)] was tested. Which Euclidean distance did it give?
The Euclidean distance was 1.67.

For `C=C[C@](C)(O)CC[C@@H]1[C@@]2(C)CCCC(C)(C)[C@@H]2CC[C@@]1(C)O` [Sclareol], which Euclidean distance is on record?
The Euclidean distance was 0.574.

How did the Euclidean distance turn out when `CCCC1O[C@@H]2C[C@H]3[C@@H]4CCC5=CC(=O)C=C[C@]5(C)[C@H]4[C@@H](O)C[C@]3(C)[C@]2(C(=O)CO)O1` (some centres undefined) [Budesonide] was run?
The Euclidean distance was 2.06.

How did the Euclidean distance turn out when `CO/N=C(\C(=O)N[C@@H]1C(=O)N2C(C(=O)O)=C(COC(C)=O)CS[C@H]12)c1csc(N)n1` [Cefotaxime sodium] was run?
Its Euclidean distance is 0.877.

Which Euclidean distance does the source give for `O=C(O)Cc1ccccc1Nc1c(Cl)cccc1Cl` [Diclofenac Diethylamine] here?
Its Euclidean distance is 0.728.

Which Euclidean distance does the source give for `Cc1cc(C(=O)NOCCO)c(Nc2ccc(I)cc2F)n(C)c1=O` here?
The Euclidean distance was 2.82.

Which Euclidean distance does the source give for `CCCCc1ncc(/C=C(\Cc2cccs2)C(=O)O)n1Cc1ccc(C(=O)O)cc1` [Eprosartan Mesylate] here?
The Euclidean distance was 1.64.

How did the Euclidean distance turn out when `Cn1nc(C(C)(C)C)cc1C(=O)N[C@@H](Cc1cccc(Cl)c1)C(=O)NCC#N` [Cathepsin Inhibitor 1] was run?
Its Euclidean distance is 2.22.

`C/C=C\c1ccc(O)c(OC)c1` [Isoeugenol] was tested. Which Euclidean distance did it give?
The Euclidean distance was 1.07.

How did the Euclidean distance turn out when `Cc1cc(N2CCN([C@@H]3CN[C@H](C(=O)N4CCSC4)C3)CC2)n(-c2ccccc2)n1` [Teneligliptin hydrobromide] was run?
Its Euclidean distance is 2.06.

Which Euclidean distance does the source give for `COc1ccc(-c2ccc3c(N4CCOC[C@@H]4C)nc(N4CCOC[C@@H]4C)nc3n2)cc1CO` here?
Its Euclidean distance is 2.25.

How did the Euclidean distance turn out when `CC(C)(C)Cn1c(N)nc2ccc(-c3[nH]c(C(C)(C)C)nc3-c3ccc(F)cc3)nc21` was run?
The Euclidean distance was 2.57.

How did the Euclidean distance turn out when `CCN1CCN(C(=O)N[C@@H](C(=O)N[C@@H]2C(=O)N3[C@@H]2SC(C)(C)[C@@H]3C(=O)O)c2ccccc2)C(=O)C1=O` [Piperacillin Sodium] was run?
Its Euclidean distance is 0.884.

Which Euclidean distance does the source give for `COc1cc(N2CCC(N3CCN(C)CC3)CC2)ccc1Nc1ncc(Cl)c(Nc2ccccc2S(=O)(=O)C(C)C)n1` here?
The Euclidean distance was 2.48.

`OC1CN(CCCOCCc2ccc3sccc3c2)C1` [Edonerpic maleate] was tested. Which Euclidean distance did it give?
Its Euclidean distance is 0.87.

How did the Euclidean distance turn out when `c1cc(CN2CCCNCCNCCCNCC2)ccc1CN1CCCNCCNCCCNCC1` [Plerixafor 8HCl (AMD3100 8HCl)] was run?
The Euclidean distance was 0.691.

How did the Euclidean distance turn out when `COc1cc(C(=O)OCCCCNC(=N)N)cc(OC)c1O` [Leonurine] was run?
The Euclidean distance was 0.698.

With `C[C@H](Cn1cnc2c(N)ncnc21)OCP(=O)(O)O` [Tenofovir] as the compound, how does the Euclidean distance read?
The Euclidean distance was 0.705.

How did the Euclidean distance turn out when `NC(=O)[C@@H]1CSSCCC(=O)N[C@@H](CCCCN=C(N)N)C(=O)NCC(=O)N[C@@H](CC(=O)O)C(=O)N[C@@H](Cc2c[nH]c3ccccc23)C(=O)N2CCC[C@H]2C(=O)N1` [Eptifibatide Acetate] was run?
Its Euclidean distance is 0.993.

With `CC[C@H](NC(=O)[C@H](C)NC)C(=O)N1C[C@@H](O)C[C@H]1Cc1c(-c2[nH]c3cc(F)ccc3c2C[C@@H]2C[C@H](O)CN2C(=O)[C@H](CC)NC(=O)[C@H](C)NC)[nH]c2cc(F)ccc12` [Birinapant] as the compound, how does the Euclidean distance read?
The Euclidean distance was 2.69.

With `C[C@]12CC[C@@H]3c4ccc(O)cc4CC[C@H]3[C@@H]1CC[C@@H]2O` [Estradiol] as the compound, how does the Euclidean distance read?
The Euclidean distance was 2.36.

`CCOC(=O)c1c(N)sc2c1CCN(Cc1ccccc1)C2` [Tinoridine hydrochloride] was tested. Which Euclidean distance did it give?
Its Euclidean distance is 1.2.

`Nc1nc2[nH]cc(CCc3ccc(C(=O)N[C@@H](CCC(=O)O)C(=O)O)cc3)c2c(=O)[nH]1` [Pemetrexed Disodium Hydrate] was tested. Which Euclidean distance did it give?
The Euclidean distance was 1.28.

`CC[C@]12CCCN3CCc4c(n(c5ccccc45)[C@@](O)(C(=O)OC)C1)[C@@H]32` [Vincamine] was tested. Which Euclidean distance did it give?
Its Euclidean distance is 0.578.

Which Euclidean distance does the source give for `O=C(/C=C/c1ccc(O)c(O)c1)c1ccc(O)cc1O` [Butein] here?
Its Euclidean distance is 1.12.

With `CC(COc1ccccc1)NC(C)C(O)c1ccc(O)cc1` (centres undefined) [Isoxsuprine hydrochloride] as the compound, how does the Euclidean distance read?
The Euclidean distance was 0.854.

For `Nc1nnc(-c2cccc(Cl)c2Cl)c(N)n1` [Lamotrigine], which Euclidean distance is on record?
The Euclidean distance was 0.825.

`O=C(O)c1cccnc1` [Nicotinic Acid] was tested. Which Euclidean distance did it give?
Its Euclidean distance is 1.08.

`CC(C)(CO)[C@@H](O)C(=O)NCCC(=O)O` [D-Pantothenic acid] was tested. Which Euclidean distance did it give?
The Euclidean distance was 0.734.

`CC1(C)O[C@@H]2C[C@H]3[C@@H]4C[C@H](F)C5=CC(=O)C=C[C@]5(C)[C@@]4(F)[C@@H](O)C[C@]3(C)[C@]2(C(=O)CO)O1` [Fluocinolone Acetonide] was tested. Which Euclidean distance did it give?
The Euclidean distance was 2.

For `Cc1ccc(C(=O)N(CCCN)[C@@H](c2nc3cc(Cl)ccc3c(=O)n2Cc2ccccc2)C(C)C)cc1`, which Euclidean distance is on record?
The Euclidean distance was 4.25.

`OC(CN1CCN(c2cccc(Cl)c2)CC1)C(c1ccccc1)c1ccccc1` (centres undefined) was tested. Which Euclidean distance did it give?
Its Euclidean distance is 0.908.

With `COc1cc(/C=C/C(=O)O)ccc1O` [Sodium ferulate] as the compound, how does the Euclidean distance read?
Its Euclidean distance is 1.14.

Which Euclidean distance does the source give for `CS(=O)(=O)N1CCc2c(-c3cnc(N)nc3)nc(N3CCOCC3)nc21` here?
Its Euclidean distance is 0.984.

For `C=CCc1cccc(/C=N/NC(=O)CN2CCN(Cc3ccccc3)CC2)c1O`, which Euclidean distance is on record?
The Euclidean distance was 1.28.

How did the Euclidean distance turn out when `O=C(NCCCNc1nc(Nc2cccc(NC(=O)N3CCCC3)c2)ncc1I)c1cccs1` was run?
The Euclidean distance was 3.26.

`N[C@@H]1CCCCN(c2c(F)cc3c(=O)c(C(=O)O)cn(C4CC4)c3c2Cl)C1` [Besifloxacin HCl] was tested. Which Euclidean distance did it give?
The Euclidean distance was 0.808.

With `C=CC(=O)Nc1cc(Nc2nccc(-c3cn(C4CC4)c4ccccc34)n2)c(OC)cc1N(C)CCN(C)C` as the compound, how does the Euclidean distance read?
The Euclidean distance was 3.44.
